This is an account of results in PubChem BioAssay (Tox21).

Assay [1] can be described thus: qHTS assay to identify small molecule antagonists of the thyroid receptor (TR) signaling pathway (AID 743065). Also: nearly all actives have a fitted effect of over 55% in size. Also: potency is read from the fitted curve at half-maximal effect. The gist of the method: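 GH3.TRE-Luc rat pituitary cells (two TREs driving luciferase) were dosed with compound, then stimulated with 1 nM T3 (final) for 23.5 h at 37 C. ONE-Glo luminescence was the read-out, with CellTiter-Fluor fluorescence as the cytotoxicity counter-screen.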

Assay [2] relates to thyroid hormone receptor (rat, GH3 cells). As to the kind of experiment: qHTS assay to identify small molecule agonists of the thyroid receptor (TR) signaling pathway (AID 743066; calls by dose curve).
Assay [3] deals with Estrogen receptor (Homo sapiens) (UniProt P03372). The assay can be described thus: qHTS assay to identify small molecule antagonists of the estrogen receptor alpha (ER-alpha) signaling pathway (AID 743069; active = well fitted curve in the direction sought with a large enough effect in the signal ratio in the repeat runs, not every such curve was filed as active; the % refers to the signal ratio). Summed up:
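Beta-lactamase FRET fluorescence is read after 2 hr at room temperature with LiveBLAzer B/G substrate. Before that, ER-alpha-bla HEK293 cells sit 4 hr after plating, then receive compound plus 17beta-estradiol and incubate 18 hr at 37C.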

Assay [4] in a line: qHTS assay to identify small molecule antagonists of the estrogen receptor alpha (ER-alpha) signaling pathway - cell viability counter screen (AID 743074; calls by dose curve;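 also: HEK293 cells carrying ER-alpha-UAS-bla reporter stimulated with 17beta-estradiol; nearly all actives have a fitted effect of over 45% in size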).
Assay [5] deals with Estrogen receptor (Homo sapiens) (UniProt P03372). The assay can be described thus: qHTS assay to identify small molecule agonists of the estrogen receptor alpha (ER-alpha) signaling pathway (AID 743075; calls by dose curve;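 also: HEK293 GripTite cells with ER-alpha and UAS-driven beta-lactamase reporter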).
The nature of assay [6]: qHTS assay to identify small molecule antagonists of the estrogen receptor alpha (ER-alpha) signaling pathway using the BG1 cell line (AID 743080; calls by dose curve;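 also: BG1 cells stimulated with 17beta-estradiol alongside compound; series mostly up to about 70 µM; nearly all actives have a fitted effect of over 25% in size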). The gist of the method:
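Luminescence from a 4×ERE-luciferase reporter in BG1-Luc-4E2 cells served as read-out. Cells, pre-cultured 5 days in stripped-serum phenol-red-free medium, were exposed to compound with 17beta-estradiol co-stimulation for 21.5 h at 37 C.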

Assay [7] is described as follows: qHTS assay to identify small molecule antagonists of the estrogen receptor alpha (ER-alpha) signaling pathway using the BG1 cell line - cell viability counter screen (AID 743081).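 Also: compound given together with 17beta-estradiol as the ER stimulus; series mostly up to about 70 µM; nearly all actives have a fitted effect of over 45% in size.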
The target of a further assay is Aromatase (Homo sapiens) (UniProt P11511). As to the kind of experiment: qHTS assay to identify aromatase inhibitors (AID 743083). Also: series mostly up to about 70 µM; nearly all actives have a fitted effect of over 55% in size.
Assay [8] in a line: qHTS assay to identify aromatase inhibitors - cell viability counter screen (AID 743084).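 Also: cells stimulated with testosterone during compound exposure; nearly all actives have a fitted effect of over 55% in size.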
Assay [9] deals with Estrogen receptor (Homo sapiens) (UniProt P03372). The assay can be described thus: qHTS assay to identify small molecule agonists of the estrogen receptor alpha (ER-alpha) signaling pathway using the BG1 cell line (AID 743079). Also: nearly all actives have a fitted effect of over 20% in size. Also: potency is read from the fitted curve at half-maximal effect.

Inconclusive results are not listed. The source made the active and inactive calls. Unless noted, calls follow the shape of the dose curve; as a rule, active = well fitted curve in the direction sought with a large enough effect in the repeat runs; inconclusive = weak or mixed curves; inactive = no such curve, though single readings can be large; an effect the other way counts as inactive or inconclusive.

Estrogen receptor (Homo sapiens), sequence (P03372 whole entry, looked up): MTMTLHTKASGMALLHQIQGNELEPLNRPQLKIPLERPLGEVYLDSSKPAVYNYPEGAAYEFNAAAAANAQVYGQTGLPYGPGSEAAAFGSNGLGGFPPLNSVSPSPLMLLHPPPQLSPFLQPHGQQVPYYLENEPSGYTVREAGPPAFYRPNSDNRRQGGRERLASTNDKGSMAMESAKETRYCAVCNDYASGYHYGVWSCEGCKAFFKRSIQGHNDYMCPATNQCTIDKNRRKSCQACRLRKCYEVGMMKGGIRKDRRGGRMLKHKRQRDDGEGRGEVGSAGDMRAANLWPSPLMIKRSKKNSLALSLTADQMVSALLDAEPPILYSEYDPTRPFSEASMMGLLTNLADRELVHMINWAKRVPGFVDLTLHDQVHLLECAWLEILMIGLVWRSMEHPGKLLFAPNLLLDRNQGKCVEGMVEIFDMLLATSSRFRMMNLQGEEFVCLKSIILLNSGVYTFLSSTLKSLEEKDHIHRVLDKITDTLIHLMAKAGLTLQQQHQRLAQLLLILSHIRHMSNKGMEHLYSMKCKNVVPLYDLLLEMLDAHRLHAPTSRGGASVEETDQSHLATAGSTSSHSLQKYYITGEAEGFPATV
Aromatase (Homo sapiens), sequence (P11511 whole entry, looked up): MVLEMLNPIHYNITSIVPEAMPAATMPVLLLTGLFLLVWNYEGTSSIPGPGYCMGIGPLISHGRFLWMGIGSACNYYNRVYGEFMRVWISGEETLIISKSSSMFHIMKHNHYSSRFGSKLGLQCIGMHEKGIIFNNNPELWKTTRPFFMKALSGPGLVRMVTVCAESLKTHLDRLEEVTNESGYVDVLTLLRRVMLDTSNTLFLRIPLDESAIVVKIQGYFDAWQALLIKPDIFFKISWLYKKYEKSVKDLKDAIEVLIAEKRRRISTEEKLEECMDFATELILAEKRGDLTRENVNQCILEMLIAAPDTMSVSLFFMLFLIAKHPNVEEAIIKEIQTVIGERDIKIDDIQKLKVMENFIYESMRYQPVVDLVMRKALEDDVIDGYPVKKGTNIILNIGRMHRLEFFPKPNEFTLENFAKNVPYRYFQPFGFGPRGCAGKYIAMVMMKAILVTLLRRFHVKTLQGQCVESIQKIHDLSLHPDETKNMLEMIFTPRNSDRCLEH

For `CC1(C)C(=O)NC(=O)N1CO`, the Potency entry (in [1]; in assay [3]; in assay [5]; in assay [6]; in [7]; with Aromatase (Homo sapiens)) was “inactive” each time. Moreover, the Potency entry in assay [8] is “inactive”. Moreover, the outcome in assay [2] and in assay [4] was inactive.

In the case of `CC(C)(C)c1ccc(CCC=O)cc1`, the Potency entry in assay [1], in assay [3], in assay [5], in assay [9], in assay [7] and in assay [8] was “inactive” throughout. Moreover, the call in [2] and in assay [4] was inactive.

Take `Nc1cccc2c(=O)[nH][nH]c(=O)c12`: the Potency result (in assay [1]; in [5]; in assay [9]; in assay [6]; in assay [7]; with Aromatase (Homo sapiens)) was “inactive” throughout. Besides, the Potency result in [8] is “inactive”. Further, the outcome in assay [2] and in assay [4] was inactive.

For `CCc1c(C)[nH]c2c1C(=O)C(CN1CCOCC1)CC2` (centres undefined), the Potency result in [1] and in assay [7] was “inactive” throughout. The call in assay [2] and in [4] was inactive.

As for `N#CCCCC(C#N)CCC#N` (centres undefined), the Potency result (in assay [1]; in [3]; in assay [5]; in assay [6]; in [7]; in the assay with Aromatase (Homo sapiens)) was “inactive” throughout. The Potency entry in assay [8] is “inactive”. Besides, the compound was called inactive in assay [2] and in assay [4].

For `Nc1ccc(-c2ccc(F)cc2)cc1`, the Potency result (in assay [1]; in assay [5]; in assay [7]; with Aromatase (Homo sapiens); in assay [8]) was “inactive” each time. Besides, the result in [2] and in assay [4] was inactive. For the same compound, the Potency in assay [9] was 54.5 µM (active).

On to `O=C(O)c1cccc(C(=O)O)c1C(=O)O`, for which the Potency result in assay [1], in [3], in [5], in assay [9], in assay [6] and in [7] was “inactive” each time. Moreover, the Potency result (with Aromatase (Homo sapiens); in assay [8]) was “inactive” throughout. Also, the call in assay [2] was inactive.

For the compound `CC(C)Cc1nccs1`, the Potency entry (in assay [1]; in assay [7]; in the assay with Aromatase (Homo sapiens); in assay [8]) was “inactive” in each case. In addition, the result in assay [2] and in assay [4] was inactive.

In the case of `FC1(F)C(F)(F)C(F)(F)C2(F)C(F)(C1(F)F)C(F)(F)C(F)(F)C1(F)C(F)(F)C(F)(F)C(F)(F)C(F)(F)C12F` (centres undefined), the Potency entry (in assay [1]; in assay [7]; with Aromatase (Homo sapiens); in [8]) was “inactive” throughout. Further, the compound was called inactive in assay [2] and in assay [4].

As for `CS(C)=O`, the Potency entry (in assay [1]; in assay [7]; with Aromatase (Homo sapiens); in assay [8]) was “inactive” in each case. Moreover, the call in [2] and in assay [4] was inactive.

Consider `C=CC(C)CCC=C(C)C` (centres undefined), for which the Potency entry (in assay [1]; in assay [7]; with Aromatase (Homo sapiens); in assay [8]) was “inactive” throughout. In addition, the compound was classed as inactive in assay [2] and in assay [4].

As to `Cc1ccc(S(=O)(=O)NC(=O)NC2CCCC2)cc1`, the Potency result (in assay [1]; in [7]; with Aromatase (Homo sapiens); in [8]) was “inactive” each time. Further, the result in assay [2] and in assay [4] was inactive.

For the compound `C[C@]12CCC(=O)C=C1[C@@H]1C[C@@H]1[C@H]1[C@@H]3[C@@H]4C[C@@H]4[C@@]4(CCC(=O)O4)[C@@]3(C)CC[C@@H]12`, in [1], the Potency was 21.1 µM (active). In addition, the call in [2] and in [4] was inactive. The Potency result (in [7]; with Aromatase (Homo sapiens); in [8]) was “inactive” throughout.

On to `CCCCCCCCC(=O)OCC(C)OC(=O)CCCCCCCC` (centres undefined), for which the Potency result (in assay [1]; in assay [7]; with Aromatase (Homo sapiens); in [8]) was “inactive” each time. For the same compound, the compound was called inactive in assay [2] and in assay [4].

In the case of `C=C(C)C(=O)OCCCCCCCCCCOC(=O)C(=C)C`, the Potency result (in assay [1]; in assay [7]; with Aromatase (Homo sapiens); in assay [8]) was “inactive” in each case. The compound was called inactive in [2] and in assay [4].

For `Cc1cc(SC2=C(O)C[C@@](CCc3ccc(N)cc3)(C(C)C)OC2=O)c(C(C)(C)C)cc1CO`, the Potency entry (in [1]; in assay [7]; in the assay with Aromatase (Homo sapiens)) was “inactive” in each case. Moreover, the compound was classed as inactive in [2] and in assay [4].
